Assay [1] can be described thus: qHTS drug screen for cell cycle checkpoint inhibitors in PARPi-resistant BRCA-mutant ovarian cancer cell lines. (AID 1963452; calls by dose curve). Particulars: PEO1/OlaR viability, CellTiter-Glo luminescence, 96 h, stronger effect = lower value. The essentials: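 PEO1, PEO4 and PEO1/OlaR ovarian cancer cells, 600 per well, exposed 96 h at 37C to a dilution series. Viability read by CellTiter-Glo luminescence, normalized to DMSO and empty wells; activity summarized as Z-AUC.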
Background: In qHTS, concentration-response curves come from the screen itself.

The subject of the next assay is PA-1. Description: Primary qHTS to identify gynecologic anti-cancer compounds using libraries of approved drugs and bioactive compounds (AID 1345084). Also: nearly all actives have a fitted effect of over 55% in size. Also: potency is read from the fitted curve at half-maximal effect. Particulars: Gynecologic cancer cell panel viability, ATPlite luminescence, 48 h; series mostly up to 57.5 µM. The essentials:
(§1)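 Cell viability after 48 h drug treatment, ATPlite luminescence readout; five doses.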

Assay [2] concerns the target Cytochrome P450 2D6 (Homo sapiens) (UniProt P10635). Description: Cytochrome P450 family 2 subfamily D member 6 (CYP2D6) small molecule antagonists: luciferase biochemical (cell-free) qHTS assay (AID 1645840; active = well fitted curve in the direction sought with a large enough effect in the repeat runs; an effect the other way counts as inactive or inconclusive; also: nearly all actives have a fitted effect of over 55% in size; also: potency is read from the fitted curve at half-maximal effect; as to activity change, negative = inhibition: % is scaled to controls: 0 for no effect and ±100 for the full control effect). Conditions: P450-Glo CYP2D6 enzyme, luciferin luminescence, 1 h; series mostly up to 57.4 µM. The essentials: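 P450-Glo CYP2D6 system: proluciferin substrate converted by enzyme to luciferin, read by luminescence proportional to activity. Enzyme-substrate mix with compound 10 min at room temperature, then NADPH regeneration 1 h before detection reagent.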

The target of assay [3] is Cytochrome P450 2C9 (Homo sapiens) (UniProt P11712). Description: Cytochrome P450 family 2 subfamily C member 9 (CYP2C9) small molecule antagonists: luciferase biochemical (cell-free) qHTS assay (AID 1645842; active = well fitted curve in the direction sought with a large enough effect in the repeat runs; an effect the other way counts as inactive or inconclusive; also: nearly all actives have a fitted effect of over 55% in size; also: potency is read from the fitted curve at half-maximal effect; as to activity change, negative = inhibition: % is scaled to controls: 0 for no effect and ±100 for the full control effect). Particulars: P450-Glo CYP2C9 enzyme assay, luciferin luminescence; series mostly up to 57.4 µM. The method in brief: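 P450-Glo CYP2C9 system: proluciferin substrate with enzyme in mix containing 0.4% BSA, 10 min at room temperature, then NADPH regeneration solution added and incubated 1 h at 37C. Detection reagent stopped reaction; luminescence read after 20 min as RLU.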
Chain of Cytochrome P450 2C9 (Homo sapiens) (P11712 whole entry, looked up): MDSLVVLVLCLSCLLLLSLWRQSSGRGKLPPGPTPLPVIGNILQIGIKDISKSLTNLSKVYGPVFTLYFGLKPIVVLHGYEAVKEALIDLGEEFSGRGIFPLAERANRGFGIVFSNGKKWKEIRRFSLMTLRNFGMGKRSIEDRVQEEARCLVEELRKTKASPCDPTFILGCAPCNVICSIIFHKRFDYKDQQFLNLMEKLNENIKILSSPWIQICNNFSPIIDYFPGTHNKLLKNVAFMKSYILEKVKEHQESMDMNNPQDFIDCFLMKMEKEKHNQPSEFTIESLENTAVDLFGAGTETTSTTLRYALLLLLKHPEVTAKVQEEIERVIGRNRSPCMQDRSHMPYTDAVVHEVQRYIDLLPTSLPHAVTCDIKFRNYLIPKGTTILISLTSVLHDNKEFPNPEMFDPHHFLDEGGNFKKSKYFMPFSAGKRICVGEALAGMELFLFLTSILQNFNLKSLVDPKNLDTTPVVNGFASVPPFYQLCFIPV

The nature of assay [4]: P-glycoprotein substrates identified in KB-8-5-11 adenocarcinoma cell line, qHTS therapeutic library screen (AID 1346987). Also: nearly all actives have a fitted effect of over 65% in size. Also: potency is read from the fitted curve at half-maximal effect. Particulars: KB-8-5-11 (P-gp overexpressing) viability, CellTiter-Glo, 72 h; series mostly up to 44.5 µM. The essentials: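 Luminescence from CellTiter-Glo, read 5 min after addition, quantified survival of KB-8-5-11 (P-gp-overexpressing) cells exposed to compounds for 72 h. AC50 was derived from concentration-response curves.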

Another assay has as its system SKOV3. Description: Primary qHTS to identify gynecologic anti-cancer compounds using libraries of approved drugs and bioactive compounds (AID 1345084). Also: nearly all actives have a fitted effect of over 55% in size. Also: potency is read from the fitted curve at half-maximal effect. Particulars: Gynecologic cancer cell panel viability, ATPlite luminescence, 48 h; series mostly up to 57.5 µM. The method in brief: as §1
In assay [5] the test system is Zika virus NS2B-NS3 protease (unlinked complex). The assay can be described thus: Primary screen GU Rhodamine qHTS for Zika virus inhibitors: Unlinked NS2B-NS3 protease assay (AID 1347159). Also: nearly all actives have a fitted effect of over 60% in size. Also: potency is read from the fitted curve at half-maximal effect. As to activity change, negative = inhibition: % is scaled to controls: 0 for no effect and ±100 for the full control effect. Conditions: Recombinant ZIKV NS2B-NS3 protease, Rhodamine110 substrate fluorescence; series mostly up to 107 µM. The method in brief:
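Buffer 10 mM Tris-HCl pH 8.0, 0.01% Tween 20. Unlinked protease 25 nM; compound preincubation 15 min, RT, protected from light. Substrate Rhod110, 1.5 microM; ~15% conversion in 15 min.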

Assay [6] can be described thus: qHTS to identify inhibitors of the type 1 interferon - major histocompatibility complex class I in skeletal muscle: primary screen against the NCATS Mechanism Interrogation Plate v5.0 (MIPE) Libary (AID 1347411).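 Also: plate controls were vehicle for no effect and reference inhibitor for full effect; nearly all actives have a fitted effect of over 65% in size.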 Conditions: iHSKM cells + IFN-b, HiBiT-tagged MHC-I luminescence, 24 h; series mostly up to 45.8 µM. The essentials:
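Seed engineered human myoblasts (HLA-B HiBit) in medium without dexamethasone containing 4 ng/ml IFN-beta; after 1 hr add compound titrations (top 46 uM final). Incubate 24 hrs at 37 C, lyse 10 min with HiBiT reagent, read luminescence.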

For assay [7], the target named is Catechol O-methyltransferase (Homo sapiens) (UniProt P21964). Description: Confirmatory Screen for Target Class Profiling of Small Molecule Inhibitors of Methyltransferases (AID 1745852). Particulars: MTase-Glo luminescence, SAH detection, recombinant enzyme; measured here: COMT max response; stronger effect = lower value.
Chain of Catechol O-methyltransferase (Homo sapiens) (P21964 whole entry, looked up): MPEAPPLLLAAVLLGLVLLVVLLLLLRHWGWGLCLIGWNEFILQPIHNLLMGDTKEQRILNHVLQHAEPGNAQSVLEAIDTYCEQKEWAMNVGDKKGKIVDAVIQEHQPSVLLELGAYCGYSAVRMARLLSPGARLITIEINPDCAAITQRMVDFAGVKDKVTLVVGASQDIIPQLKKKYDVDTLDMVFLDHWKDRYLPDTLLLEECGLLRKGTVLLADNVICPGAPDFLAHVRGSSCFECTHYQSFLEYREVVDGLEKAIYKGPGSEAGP
Assay [8] addresses Guanidinoacetate N-methyltransferase (Homo sapiens) (UniProt Q14353). The assay is described as above. Conditions: MTase-Glo luminescence, SAH detection, recombinant enzyme; activity change, negative = inhibition: at 57.3 µM (top of the series) unless noted; series mostly up to 57.3 µM.
Assay [9] addresses Nicotinamide N-methyltransferase (Homo sapiens) (UniProt P40261). Described as above. Particulars: MTase-Glo luminescence, SAH detection, recombinant enzyme; measured here: NNMT max response; stronger effect = lower value.
Assay [10] concerns the target Phenylethanolamine N-methyltransferase (Homo sapiens) (UniProt P11086). The description is as above. Particulars: MTase-Glo luminescence, SAH detection, recombinant enzyme; measured here: PNMT max response; stronger effect = lower value.
Assay [11] can be described thus: Confirmatory screen GU Rhodamine qHTS for Zika virus inhibitors qHTS (AID 1347157). Also: potency is read from the fitted curve at half-maximal effect; nearly all actives have a fitted effect of over 70% in size. Conditions: purified enzyme assay, Rhodamine110 substrate fluorescence, 15 min; series mostly up to 114 µM. The method in brief: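 A qHTS format was used, with compound concentrations ranging up to 114 microM. Each compound was preincubated with 25 nM NS2B-NS3 protease, and the substrate was then added at 1.5 microM. Curves were fitted with a 4-parameter Hill model.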

Assay [12] in a line: HepG2 cells viability qHTS for Zika virus inhibitors (AID 1347168). Also: % is scaled to controls: 0 for no effect and ±100 for the full control effect. Conditions: Zika counter-screen; series mostly up to 45.9 µM. The method in brief:
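Luminescent ATP readout (CellTiter Glo) after 30 min at 37 degrees C gives viability; cells in DMEM + 4% FBS were treated 24 to 48 hours with compound, following overnight attachment.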

[13] abbreviates: measured here: PEO1 parental Z-AUC.

Records with an inconclusive call do not appear. The source made the active and inactive calls. Unless noted, calls follow the shape of the dose curve; as a rule, active = well fitted curve in the direction sought with a large enough effect; inconclusive = small, poorly fitted or top-dose-only effect, or another doubt; inactive = no such curve, though single readings can be large; an effect the other way counts as inactive or inconclusive.

Chain of Cytochrome P450 2D6 (Homo sapiens) (P10635 whole entry, looked up): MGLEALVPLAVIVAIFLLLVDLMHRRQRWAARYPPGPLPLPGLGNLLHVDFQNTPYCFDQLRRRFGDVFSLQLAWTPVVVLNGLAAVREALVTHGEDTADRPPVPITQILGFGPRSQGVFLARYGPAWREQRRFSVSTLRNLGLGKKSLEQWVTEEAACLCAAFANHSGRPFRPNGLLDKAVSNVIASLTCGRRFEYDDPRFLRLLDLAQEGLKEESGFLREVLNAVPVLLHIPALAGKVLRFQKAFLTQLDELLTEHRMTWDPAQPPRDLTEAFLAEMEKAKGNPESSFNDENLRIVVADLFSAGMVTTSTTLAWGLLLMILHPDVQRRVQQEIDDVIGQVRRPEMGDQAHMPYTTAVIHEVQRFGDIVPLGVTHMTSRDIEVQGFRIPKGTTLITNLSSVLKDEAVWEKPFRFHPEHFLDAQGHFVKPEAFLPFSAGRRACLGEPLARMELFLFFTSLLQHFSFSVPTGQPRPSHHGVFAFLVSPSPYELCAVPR
Chain of Phenylethanolamine N-methyltransferase (Homo sapiens) (P11086 whole entry, looked up): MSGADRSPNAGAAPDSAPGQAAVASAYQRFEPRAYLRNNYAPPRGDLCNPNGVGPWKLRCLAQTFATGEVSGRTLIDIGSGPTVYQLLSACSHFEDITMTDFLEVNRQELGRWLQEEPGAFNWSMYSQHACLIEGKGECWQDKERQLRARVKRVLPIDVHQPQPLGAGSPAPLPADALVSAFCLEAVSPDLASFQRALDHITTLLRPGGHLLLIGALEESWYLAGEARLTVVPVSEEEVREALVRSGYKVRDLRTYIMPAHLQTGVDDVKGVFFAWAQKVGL
Chain of Nicotinamide N-methyltransferase (Homo sapiens) (P40261 whole entry, looked up): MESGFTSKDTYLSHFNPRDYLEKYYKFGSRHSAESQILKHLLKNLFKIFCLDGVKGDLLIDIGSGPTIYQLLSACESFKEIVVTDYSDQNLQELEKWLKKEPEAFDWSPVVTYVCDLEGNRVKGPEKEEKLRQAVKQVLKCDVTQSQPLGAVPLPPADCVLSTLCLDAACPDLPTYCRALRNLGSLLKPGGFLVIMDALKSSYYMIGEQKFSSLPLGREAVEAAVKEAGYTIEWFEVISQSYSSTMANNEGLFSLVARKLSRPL

Consider `CC(=O)Nc1ccc(C(=O)Nc2ccccc2N)cc1`, for which the Z-AUC was -0.302 (inactive) in assay [1], -0.636 in assay [1] (setting [13]) and -0.146 in assay [1] (measured here: PEO4 Z-AUC). In addition, the Potency with PA-1 was 7.08 µM (active).
Regarding `COc1ccc(C2(CNC(=O)[C@](C)(Cc3c[nH]c4ccccc34)NC(=O)Nc3ccc([N+](=O)[O-])cc3)CCCCC2)nc1`, the values for the Potency in [2] and in assay [3] were 3.01 µM (active) and 2.68 µM (active), respectively. Besides, the Potency entry with PA-1 was “inactive”.
Take `C=C1C(=O)O[C@@H]2C[C@@H](C)[C@]34C[C@]5(C(=O)O[C@H]6CC(C)=C([C@H](C)CCCO)[C@H](OC(=O)C(C)CC)[C@H]65)[C@@H](C(C)=C3C[C@@H]12)[C@H]4OC(C)=O` (some centres not stated): the Potency in assay [4] is 5.44 µM (active). The Potency entry in the assay on SKOV3 was “inactive”.
On to `C=C1C(=O)O[C@@H]2/C=C(/C)CC3C=C(C[C@H](OC(=O)/C(C)=C\C)[C@@H]12)C(=O)O3` (some centres not stated), for which the Potency entry (in assay [5]; in the assay on PA-1; with SKOV3) was “inactive” throughout.
With `CN(C)C(=O)c1cc2cnc(Nc3ccc(N4CCNCC4)cn3)nc2n1C1CCCC1`, the Potency result (in [4]; in assay [6]; in [2]; in the assay on SKOV3) was “inactive” throughout. Also, the results for the Z-AUC in assay [1], in assay [1] (setting [13]) and in assay [1] (measured here: PEO4 Z-AUC) were 0.0269 (inactive), 0.759 and 0.126, respectively.
Turning to `C[C@H](NC(=O)C(C)(C)Oc1ccc(C(F)(F)F)cn1)[C@@H](Cc1ccc(Cl)cc1)c1cccc(C#N)c1`, the Potency in assay [4] was 14.6 µM (active); in [2] it was 1.9 µM (active). For the same molecule, the Potency entry (in assay [5]; in the assay on PA-1) was “inactive” throughout.
For `C[C@@H](CN1CCC(n2c(=O)[nH]c3cc(Cl)ccc32)CC1)NC(=O)c1ccc2ccccc2c1`, the figures for the Potency in [4], in [2] and in assay [3] were 18.4 µM (active), 10.7 µM (active) and 0.239 µM (active), respectively. Besides, the Potency result (in assay [5]; with SKOV3) was “inactive” throughout.
As for `COc1ccc2c3ccnc4ccc(=O)n(c2c1)c43`, the Potency result in [5] was “inactive”. Further, the Potency in the assay on PA-1 is 25.1 µM (active).
With `O=C(CC1NCCC[C@H]1O)Cn1cnc2cc(Br)c(Cl)cc2c1=O` (some centres not stated), the Potency result (in assay [5]; in the assay on SKOV3) was “inactive” throughout.
Consider `CN(C)CCCNc1nc(CN2CCN(C(c3ccc(Cl)cc3)c3ccc(Cl)cc3)CC2)nc2ccccc12`, for which the Potency result (in [5]; in assay [3]; in the assay on PA-1) was “inactive” throughout. Moreover, the activity in assay [7] was 2.87%; in [9], -46.9%; in [10], -0.0137%. For the same molecule, in assay [8], the activity change, negative = inhibition came out at 0%.
Take `CC(=O)N1c2ccc(-c3ccc(C(=O)O)cc3)cc2C(Nc2ccc(Cl)cc2)CC1C` (configuration not stated): the Potency in assay [11] was 17.5 µM (active); in assay [5], 20 µM (active); in assay [3], 8.49 µM (active); in the assay on SKOV3, 3.98 µM (active). For the same molecule, the Potency entry in assay [12] and in [2] was “inactive” in each case.
Consider `c1ccc(-c2cnc(Nc3ccc(OCCN4CCCC4)cc3)s2)cc1`, for which the Potency in assay [4] is 16.4 µM (active); in [2], 10.7 µM (active); with SKOV3, 35.5 µM (active). For the same molecule, in assay [5], the Potency result was “inactive”.
For `CCN(CC)Cc1cccc(/C=C/c2nc3ccc(F)cc3c(=O)n2-c2ccccc2Cl)n1`, the Potency entry in assay [5] is “inactive”. Besides, the Potency is 19 µM (active) in assay [3] and 20 µM (active) in the assay with SKOV3.

Values taken from PubChem BioAssay (NCATS).
